Screens deposited in PubChem BioAssay by several laboratories.
DAX1 inh-1 = DAX1 (NR0B1) inhibitors, primary screen, cell-based, HEK293, Gal4-DAX1, luciferase luminescence; Nuclear receptor subfamily 0 group B member 1 (Homo sapiens), P51843; HEK293 Gal4-DAX1 luciferase reporter; inhibition, % at 6.75 µM; hit rate 0.99% among 340,000; AID 504766, 2011;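 active = inhibition above the mean over all tested compounds plus 3 SD, cut at about 4.2% in these data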;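 also: 0% = DAX1-transfected cells with DMSO and 100% = empty-vector control cells with DMSO; inhibition shows as a rise in luminescence from relieved DAX1 repression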
Target sequence (P51843 207-470 limits assumed): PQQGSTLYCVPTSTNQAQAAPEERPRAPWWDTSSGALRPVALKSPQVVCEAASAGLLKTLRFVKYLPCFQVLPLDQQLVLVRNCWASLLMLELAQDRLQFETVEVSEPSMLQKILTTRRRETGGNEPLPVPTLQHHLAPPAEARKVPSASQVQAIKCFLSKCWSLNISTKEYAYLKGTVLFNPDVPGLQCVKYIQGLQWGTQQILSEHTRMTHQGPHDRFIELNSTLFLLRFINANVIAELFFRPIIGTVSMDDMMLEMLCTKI
ssDAF12 agonist = S. stercoralis DAF-12 nuclear receptor activators, primary screen, cell-based, luminescence, HEK293, GRIP1 co-expression, lit1-tk-luc | HEK293 ssDAF-12/GRIP1 lit1-tk-luc reporter; % of 3 µM dafachronic acid response | activation, % at 6.8 µM | hit rate 1% among 370,000;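 active = activation above the mean over all tested compounds plus 3 SD, cut at about 0.9% in these data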;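 also: 0% = DMSO-only wells and 100% = 3 µM delta7-dafachronic acid wells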
hcDAF-12 act = H. contortus DAF-12 nuclear receptor activators, primary screen, cell-based, luminescence, HEK293, lit1-tk-luc reporter; activation, % at 6.8 µM; HEK293 hcDAF-12 lit1-tk-luc reporter; 0% DMSO, 100% Δ7-dafachronic acid; hit rate 1.4% among 370,000;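 active = activation above the mean of all tested compounds plus 3 SD, cut at about 5.5% in these data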;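 also: 100% = response to 3 µM Δ7-dafachronic acid high control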
NR1D1 modulator = modulators of Rev-erb alpha DNA binding, primary screen, biochemical, FITC-DNA, fluorescence polarization, uHTS; activity, % at 10 µM; AID 1259318, 2017; Rev-erbα–FITC-DNA binding, 90 min; hit rate 0.79% among 370,000;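 active = activity above about 14%, limit read from the data; passing the limit was not always enough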;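 also: 0% = DMSO wells with 35 nM protein and 100% = DMSO wells with 750 nM protein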
hgDAF-12 ag = H. glycines DAF-12 receptor agonists, primary screen, cell-based, luminescence, HEK293, GAL4 fusion, UAS-luciferase; Nuclear hormone receptor DAF-12 (Heterodera glycines), GAL4 fusion; HEK293 GAL4-hgDAF12 UAS-luciferase reporter, agonist luminescence; normalized to butyrate control; activation, % at 6.8 µM; hit rate 1.8% among 370,000; AID 687014, 2013;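 active = activation above a cutoff set at the mean of all screened compounds plus 3 SD, cut at about 10% in these data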;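 also: 0% = DMSO wells and 100% = sodium butyrate wells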
DAX1 inh-2 = DAX1 (NR0B1) inhibitors on StAR promoter, primary screen, cell-based, luminescence, SF-1 (NR5A1), full-length DAX-1; HEK293T StAR-luciferase reporter, SF-1/DAX-1 repression relief; inhibition, % at 6.8 µM; hit rate 1.1% among 370,000;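 active = inhibition above the mean over all tested compounds plus 3 SD, cut at about 3.6% in these data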;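 also: 0% = DAX-1 cells with DMSO and 100% = cells lacking DAX-1 with DMSO; higher inhibition means more luminescence from relief of DAX-1 repression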
hgDAF12 ag = H. glycines DAF-12 receptor agonists, confirmation, cell-based, luminescence, HEK293, GAL4-LBD fusion. shares compounds with hgDAF-12 ag. activation, % at 6.8 µM. HEK293 GAL4-hgDAF12 luciferase reporter, agonist mode; percent of butyrate response. hit rate 80% among 3,300;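 active = mean activation over triplicate wells above the hit cutoff derived from the earlier primary screen, cut at about 11% in these data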;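 also: 0% = DMSO low control and 100% = 2 mM sodium butyrate high control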
LXRb DAF12 ctr = LXR agonists, Gal4 luciferase reporter, confirmation, counter-screen for hgDAF-12 agonist project, cell-based, luminescence, HEK293, H. glycines campaign; shares compounds with hgDAF-12 ag; 24 h; activation, % at 6.8 µM; 3,300 tested, under 10 active; AID 743051, 2013;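 active = mean activation of the triplicate above a set limit carried over from the primary screen, none filed active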
An asterisk follows results filed as active; . = no result shown. Most compounds without a hit are left out; they make up all but 4.8% or so of the library.

SMILES | DAX1 inh-1 | ssDAF12 agonist | hcDAF-12 act | NR1D1 modulator | hgDAF-12 ag | DAX1 inh-2 | hgDAF12 ag | LXRb DAF12 ctr
CCOC(=O)Cc1csc(NC(=O)COc2ccc(N(C)S(=O)(=O)c3ccc(C)cc3)cc2)n1 | 0 | -1 | -3 | 8 | -2 | -1 | . | .
Cc1ccc(/C=C/C(=O)Nc2ccccc2C(N)=O)cc1 | -1 | 0 | 4 | 9 | 18* | 4.4* | 15* | 1
Oc1ccccc1-c1nnc(COc2ccccc2)o1 | 2 | 0 | 2 | -3 | 14* | 1 | 8 | 0
CCOc1ccc2nc(NC(=O)Nc3ccccc3)sc2c1 | 4.5* | -1 | 2 | -6 | 15* | 2 | 16* | 1
CCC(=O)Nc1ccccc1C(=O)OCC(=O)c1ccccc1 | 4 | 1.3* | -2 | -2 | 16* | 3.7* | 17* | 1
Nc1nn(-c2ccccc2)c(N)c1N=Nc1cccc(F)c1 | . | 0 | 6.0* | 2 | 19* | 0 | 24* | 1
N/C(=N\OC(=O)c1ccc2c(c1)OCO2)c1cccc([N+](=O)[O-])c1 | 0 | -1 | 3 | 8 | 3 | 0 | . | .
Cc1cccc(-c2cccc3c4c([nH]c23)[C@@H]2C[C@H]3[C@@H](CN2CC4)[C@H](C)ON3C)c1 | . | -1 | 2 | 6 | 0 | -1 | . | .
CCCCCCCCN1CN2Cc3ccccc3C2CS1(=O)=O (stereo not drawn) | . | -1 | 1 | 9 | 3 | 0 | . | .
COc1ccc(N2CCN(CCCNC(=O)Cc3ccc(C(F)(F)F)cc3)CC2)cc1 | . | -2 | 0 | -4 | 0 | 0 | . | .
Cn1c(SCc2ccc(C(C)(C)C)cc2)nnc1-c1ccco1 | . | -2 | -1 | 2 | 3 | 0 | . | .
CCCCN1CN2Cc3cc(OC)ccc3C2CS1(=O)=O (stereo not drawn) | . | -1 | 0 | 0 | 1 | 0 | . | .
O=C(Nc1ccccc1Br)c1ccc2nccnc2c1 | 1 | 0 | 2 | -2 | 15* | 1 | 11* | 0
CCCCC(=O)Nc1cc2nn(-c3ccc(OC)cc3)nc2cc1C | -1 | -1 | 1 | 13 | 5 | 1 | . | .
Cc1ccccc1NC(=O)CC(=O)Nc1ccccc1C | 2 | -1 | 1 | -3 | -1 | 0 | . | .
COC(=O)c1sc2nc3c(cc2c1N)COC(C)(C)C3 | 1 | 0 | 2 | -5 | 16* | 4.0* | 17* | 1
CSc1ccc(C2NC(=O)c3ccccc3N2)cc1 (stereo not drawn) | 4.6* | 0 | 3 | -2 | 15* | 0 | 14* | 0
CC(C)CC1NC(=S)N(C2CCCCC2)C1=O (stereo not drawn) | 1 | 0 | 1 | 2 | 0 | -1 | . | .
CC[C@@]1(C(=O)OC)N[C@H](CN(C)C(=O)Nc2ccc(OC)cc2)[C@@H]2C(=O)N(Cc3ccccc3)C(=O)[C@@H]21 | 0 | 0 | 0 | 5 | 14* | 1 | 6 | 0
Nc1c(C(=O)N2CCCCC2)sc(=S)n1-c1ccccc1 | 2 | -1 | -1 | -1 | -1 | 0 | . | .
CCC(=O)c1ccc(OCc2ccccc2)c(OC)c1 | 4.7* | 0 | 3 | -1 | 14* | 4 | 10 | 1
CCn1cnc2sc(-c3ccccc3)cc2c1=O | 1 | 0.9* | 4 | -3 | 17* | 2 | 16* | 1
C=CCn1c(C)nnc1SCC(=O)Nc1nccs1 | 0 | -1 | -1 | -3 | 2 | 0 | . | .
O=C(CSc1nc(-c2ccc(F)cc2)cs1)Nc1ccccn1 | 1 | -1 | 0 | 0 | 1 | 0 | . | .
CC(C)(N[C@@H](Cc1ccccc1)C(=O)NCC(c1ccccc1)c1ccccc1)C(=O)NC1CCCCC1 | . | -2 | 0 | -4 | 1 | . | . | .
SMILES | DAX1 inh-1 | ssDAF12 agonist | hcDAF-12 act | NR1D1 modulator | hgDAF-12 ag | DAX1 inh-2 | hgDAF12 ag | LXRb DAF12 ctr
Clc1ccc(COn2nnc3ccccc32)c(Cl)c1 | 4.5* | 0 | 5 | 3 | 14* | 4.0* | 18* | 1
O=C(/C=C/c1ccc(-c2ccccc2)cc1)NC1=NCCS1 | . | 0 | 4 | -5 | 18* | . | 14* | 0
C/C(=N/NC(=O)c1cc(C2CC2)[nH]n1)c1cccs1 | -2 | 0 | 5.7* | -4 | 15* | 3.8* | 9 | 1
O=C(Nc1ccc(Cl)c(Cl)c1)C1CCCN(c2nnc(-n3cccc3)s2)C1 (stereo not drawn) | . | -1 | -2 | 0 | -3 | 0 | . | .
Cc1ccc(C(=O)NN=Cc2ccc3c(c2)OCO3)cc1 | 1 | 0 | 1 | -2 | 15* | 1 | 12* | 0
COc1ccc(C2(C)CC(C)(C)Nc3ccccc32)cc1 (stereo not drawn) | 0 | -1 | 0 | -3 | 1 | 0 | . | .
O=C(Nc1nsc(-c2ccccc2)n1)c1ccc(F)cc1 | 3 | -1 | 3 | 1 | 16* | 3 | 10 | 0
O=C(Nc1ccc2oc(-c3ccccc3)nc2c1)c1ccco1 | 4 | 1.0* | 5 | -1 | 15* | 3 | 12* | 1
COc1cccc(-c2nnc3sc(-c4ccccn4)nn23)c1 | 0 | -2 | -1 | 1 | 1 | -1 | . | .
Cc1cccc(NC(=S)N/N=C/c2cccc(O)c2)c1C | -3 | -2 | -2 | -2 | 2 | -2 | . | .
CCC[C@H]1[C@@H](OC(=O)NCc2cccc(Cl)c2)CC[C@@]23CCCN2C(=O)CCC[C@@H]13 | . | -2 | -4 | 6 | 2 | . | . | .
COc1ccc(CNS(=O)(=O)CC2NCCc3ccccc32)cc1 (stereo not drawn) | . | -1 | -2 | -3 | 1 | 0 | . | .
COC(=O)[C@]12C[C@H](CC(=O)N3CCSCC3)C(=O)N(Cc3ccco3)C1=C[C@H](C(C)C)O[C@@H]2C1CC1 | . | -2 | -1 | -6 | -3 | 1 | . | .
